Molecules are shown by their SMILES. About 83,000 compounds went through this panel and 20% of them were active in at least one assay; those are over-represented in the sample as a whole.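 The endpoint reported here, percent growth, reads 100 for growth as untreated, 0 for no net growth and -100 for all cells dead.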 Values without a mark were called inactive. Active and inactive are the calls of the source. Rule for the calls: active = growth percent below 10; inactive = the rest.

Some test systems named below: SR leukemia; RPMI-8226 leukemia; OVCAR-8 ovarian; OVCAR-5 ovarian; OVCAR-4 ovarian; SK-OV-3 ovarian; IGROV1 ovarian; OVCAR-3 ovarian; HS 578T breast; NCI/ADR-RES ovarian; T-47D breast; BT-549 breast; MDA-MB-435 melanoma; SW-620 colon; MCF7 breast; HCT-116 colon; HCC-2998 colon; KM12 colon.
Holding throughout (assay): NCI-60 one-dose screen, 48 h (100 = growth as untreated, 0 = no growth, -100 = all killed)
Common to all, as to settings: 10 µM unless noted

In the case of `COC(=O)c1c2c(n3ccc(C)cc13)C(=O)c1ccccc1C2=O`, the growth in the test on SR leukemia is 45.9%; in the test on RPMI-8226 leukemia it was 61.1%; in the test with OVCAR-8 ovarian it was 60.2%; in the test with OVCAR-5 ovarian, 116%; in the test on OVCAR-4 ovarian, 81.7%; in the test with SK-OV-3 ovarian, 103%. The growth in the test on IGROV1 ovarian was 64.5%; with OVCAR-3 ovarian it was 67.6%; in the test on HS 578T breast, 77.7%; in the test with NCI/ADR-RES ovarian, 72.8%; with T-47D breast, 82%; in the test on BT-549 breast, 69.7%. Moreover, the growth was 93.4% in the test on MDA-MB-435 melanoma; 54.3% in the test with SW-620 colon; 55.9% in the test on MCF7 breast; 41.6% in the test with HCT-116 colon; 94.6% in the test with HCC-2998 colon; 59.4% in the test on KM12 colon.

Take `O=P(O)(O)OCC1OC(n2cnc3c(NCc4ccccc4)ncnc32)C(O)C1O` (centres undefined): the growth in the test with SR leukemia was 41.7%; in the test with RPMI-8226 leukemia, 29.5%; with OVCAR-8 ovarian it was 11.5%; in the test on OVCAR-5 ovarian, 57.7%; with OVCAR-4 ovarian it was 25.5%; with SK-OV-3 ovarian, 9.33% (active). Besides, the growth with IGROV1 ovarian was 1.31% (active); with OVCAR-3 ovarian, -66.7% (active); in the test on HS 578T breast it was 28.2%; in the test with NCI/ADR-RES ovarian, 29.7%; with T-47D breast, 22.1%; with BT-549 breast, -18.8% (active). Moreover, the growth in the test with MDA-MB-435 melanoma was 25.4%; in the test with SW-620 colon, 24.5%; in the test with MCF7 breast, 27.6%; in the test with HCT-116 colon it was 7.45% (active); in the test with HCC-2998 colon, 29.9%; with KM12 colon, 80.7%.

For the molecule `CN(C)c1ccc(-c2cc(-c3ccc(Nc4nc(Nc5ccc(Cl)cc5)nc(Nc5ccc(Cl)cc5)n4)cc3)nc(N)c2C#N)cc1`, the growth in the test on SR leukemia was 40.6%; in the test on RPMI-8226 leukemia, -27.1% (active); in the test with OVCAR-8 ovarian it was 68%; in the test on OVCAR-5 ovarian it was 87.1%; in the test on OVCAR-4 ovarian, 88.5%; in the test with SK-OV-3 ovarian it was 102%. In addition, the growth in the test on IGROV1 ovarian was 55%; in the test with OVCAR-3 ovarian, 88.3%; with HS 578T breast it was 82.5%; in the test on NCI/ADR-RES ovarian, 78%; in the test with T-47D breast, 41.3%; with BT-549 breast, 95.6%. For the same molecule, the growth is 84% in the test with MDA-MB-435 melanoma; 92.8% in the test on SW-620 colon; 41.9% in the test with MCF7 breast; 60.5% in the test with HCT-116 colon; 107% in the test on HCC-2998 colon; 74.1% in the test on KM12 colon.

`CC(C)C[C@@H](C(=O)N[C@H](C(=O)OC1CCCC1)c1ccccc1)[C@H](O)C(=O)NO`: the growth was 51.1% with SR leukemia; 29% with RPMI-8226 leukemia; 52.7% with OVCAR-8 ovarian; 59.8% in the test with OVCAR-5 ovarian; 53% with OVCAR-4 ovarian; 67.5% in the test on SK-OV-3 ovarian. The growth with IGROV1 ovarian is 73.4%; in the test with OVCAR-3 ovarian, 43.4%; in the test with HS 578T breast, 74.6%; with NCI/ADR-RES ovarian, 101%; in the test on T-47D breast it was 36.7%; in the test on BT-549 breast, 69.7%. Also, the growth in the test with MDA-MB-435 melanoma was 49.4%; in the test with SW-620 colon it was 49.8%; in the test on MCF7 breast, 43.3%; in the test on HCT-116 colon it was 56.7%; in the test with HCC-2998 colon, 94.4%; in the test with KM12 colon it was 65.7%.

`N/C(=N\c1nc2ccccc2s1)NC(=NC1CCCCC1)NC1CCCCC1`: the growth with SR leukemia is 8.88% (active); in the test on RPMI-8226 leukemia it was -30.4% (active); with OVCAR-8 ovarian, 4.41% (active); in the test on OVCAR-5 ovarian, 24.6%; in the test on OVCAR-4 ovarian it was 26.7%; in the test on SK-OV-3 ovarian, 74.9%. Also, the growth with IGROV1 ovarian was 14.4%; in the test on OVCAR-3 ovarian it was 57.6%; with HS 578T breast, 37.8%; in the test on NCI/ADR-RES ovarian, 15%; in the test with T-47D breast it was 13.2%; in the test with BT-549 breast, 47.6%. Further, the growth was -33.7% (active) in the test on MDA-MB-435 melanoma; 0.593% (active) in the test with SW-620 colon; -42.4% (active) in the test on MCF7 breast; 0.368% (active) in the test with HCT-116 colon; -88.6% (active) with HCC-2998 colon; 27.5% in the test on KM12 colon.

For `Fc1ccc(CNc2c3ccccc3nc3ccccc23)cc1`, the growth in the test with SR leukemia is 6.59% (active); with RPMI-8226 leukemia, -0.445% (active); in the test with OVCAR-8 ovarian it was 22.3%; with OVCAR-5 ovarian, 38.5%; in the test with OVCAR-4 ovarian, 33.2%; in the test on SK-OV-3 ovarian, 39.9%. Moreover, the growth is 21.9% in the test with IGROV1 ovarian; 38.7% with OVCAR-3 ovarian; 39.5% in the test on HS 578T breast; 29.7% with NCI/ADR-RES ovarian; 31.1% in the test with T-47D breast; 80.7% in the test on BT-549 breast. In addition, the growth was 34.8% in the test on MDA-MB-435 melanoma; 22.8% with SW-620 colon; 7.09% (active) in the test with MCF7 breast; 12.6% with HCT-116 colon; 18.3% in the test with HCC-2998 colon; 28.3% in the test on KM12 colon.

Regarding `C=CC(=O)N1CCN(c2ccc3cccc(NC(=O)c4cnc(C)cn4)c3n2)CC1`, the growth in the test with SR leukemia was 9.43% (active); in the test with RPMI-8226 leukemia, 43.3%; in the test with OVCAR-8 ovarian, 27.2%; in the test on OVCAR-5 ovarian, 71.5%; in the test with OVCAR-4 ovarian, 43.7%; with SK-OV-3 ovarian it was 11.1%. Further, the growth with IGROV1 ovarian is 9.7% (active); in the test with OVCAR-3 ovarian, 43.5%; in the test on HS 578T breast, 34.3%; with NCI/ADR-RES ovarian, 30.9%; in the test with T-47D breast, 28.2%; in the test on BT-549 breast, 34.3%. Further, the growth in the test on MDA-MB-435 melanoma was 33.1%; in the test on SW-620 colon, 48.7%; with MCF7 breast it was 48.2%; in the test on HCT-116 colon, 27.4%; in the test with HCC-2998 colon it was 72.4%; in the test with KM12 colon it was 23%.

Take `COc1cc(OC)cc(C2C(C#N)=C(N)Oc3c2ccc2ccc(O)cc32)c1` (centres undefined): the growth with SR leukemia is 12.6%; in the test with RPMI-8226 leukemia, 8.83% (active); with OVCAR-8 ovarian it was 18.1%; with OVCAR-5 ovarian it was 33.1%; with OVCAR-4 ovarian, 55.6%; in the test with SK-OV-3 ovarian, 42.3%. Moreover, the growth with IGROV1 ovarian was 14.3%; in the test on OVCAR-3 ovarian it was -16% (active); in the test on HS 578T breast, 53.2%; in the test on NCI/ADR-RES ovarian, -8.97% (active); in the test with T-47D breast, 58.4%; in the test with BT-549 breast, 26.2%. Further, the growth in the test on MDA-MB-435 melanoma was 4.98% (active); with SW-620 colon it was 26.1%; in the test with MCF7 breast, 7.95% (active); with HCT-116 colon it was 4.25% (active); in the test with HCC-2998 colon it was 7.75% (active); with KM12 colon it was 5.84% (active).

(Values after PubChem BioAssay (NCI).)
